# Measured values taken from the OligoGym collection.
# Biological target: MAN1C1
# Experiment: pooled miR-30 sensor sort-seq; sequence = guide strand
# Conditions: shRNA
# Note: reference of the scale not given here.
row,Sequence,sensor-assay potency score (higher = more potent)
1,AATTGTGACAAAACTAAACTGT,0.356
2,TTGAGAACAGTCTCAAATCCTG,-0.222
3,TAGAAAGAAGCTCTGCTGCTTG,0.252
4,TTTGTGTGTGTGCAAACACTGG,-1.13
5,TTGAACATAGGGTCAGTGTTGG,-0.0716
6,TTCGGAACACCTCTTCTCCTGT,-0.298
7,TATGACTCGTGACACGTCTTGG,-0.605
8,TAACGCTTATAGCTCTGCCAAG,-1.49
9,TTATTCGGAACACCTCTTCTCC,-0.384
10,TTCGATCTTCCTGAGGACCTTG,0.041
11,TTAGCCTCCATATCTGTCTTGC,-0.298

# Biological target: MANEAL
# Experiment: as above
# Conditions: shRNA
row,Sequence,sensor-assay potency score (higher = more potent)
1,TACCACGAGTAGTAGAAGGCGT,-0.339
2,TAGTACTTGCCATTGACCCTGT,-0.0343
3,TTGTGGTTGTTCCAGGGCCGAA,-1.8
4,ATAGTACTTGCCATTGACCCTG,-0.405
5,AAGTTCTTCACAGCTTTCCAGT,-0.845
6,TTGATGAAGTGCTCCGCCCAGC,-0.595
7,ATGAACATGAGGTTGTTGGCAT,0.179
8,ATGCTGGTGTCTATGTAGCCAG,-1.86
9,TAGCTGGCCGAGATCTTGGGGT,-1.02
10,TTTGATGAAGTGCTCCGCCCAG,-0.378
11,TAGAAGGCGTGCAGGTCCGAGT,-1.05
12,TTCTCTTTGATGAAGTGCTCCG,-0.00624

# Biological target: MAP4K4
# Experiment: as above
# Conditions: shRNA
row,Sequence,sensor-assay potency score (higher = more potent)
1,TTATAGACTTGTCCATAGGTGC,-0.62
2,TTGACCACTGAGCCTTTCCGGG,-1.11
3,TTTGATGCTACACTGGATCATA,-0.597
4,TTCTCTTTCAACTCTCCTCTTT,-0.401
5,TAGATCACTTTCAACCTCTGGC,0.492
6,TTCTTGTTCTCTCCTTCGCTGT,-0.84
7,TAGAACTACATCCTTGGTGATC,-1.1
8,TAGACTTGTCCATAGGTGCCAT,-0.0714
9,TACATCATCATGGACAATCATG,-1.13
10,TTGTATTTACGAATCTCCGGGG,-0.365
11,TTGCCTTTTATATTCTTCCTGC,-0.0293
12,TTTGTTGAAATCGTCTTCGGTT,0.0416

# Biological target: MAPK4
# Experiment: as above
# Conditions: shRNA
row,Sequence,sensor-assay potency score (higher = more potent)
1,TTGCTGTTGACACCTCTCTTTT,-1.31
2,TACCACTTTGTTACCAACCCTT,-0.102
3,TTAGTAGTTATAACAATTCCTC,-0.514
4,TAAGTTTCTAATGTGTTGCAGG,-0.429
5,TTCTTCACAGCGACCTTCCGGC,0.22
